From PubChem BioAssay (Tox21)
“And” between values parts separate entries of the source, which are not always exact repeats. Equal entries are not always repeated. Results filed as inconclusive are left out. Some compounds were tested as several samples or in several runs, with calls that do not always agree. The source made the active and inactive calls. Calls come from the whole dose curve; as a rule, active = well fitted cell-killing curve with a large enough effect in the repeat runs; inconclusive = weak or mixed curves; inactive = no such curve, though single readings can be large or run the other way.

Assay: qHTS assay for identifying genotoxic compounds that show differential cytotoxicity against isogenic chicken DT40 cell lines with known DNA damage response pathways - Rad54/Ku70 mutant cell line (AID 743015); note: nearly all actives have a fitted effect of over 60% in size
Conditions: DT40 Rad54/Ku70 mutant viability, CellTiter-Glo, 40 h; series mostly up to 66.8 µM; activity change, negative = cytotoxicity: at the top concentration
Potency is the fitted concentration of half-maximal effect.

SMILES	Potency
Clc1ccccc1CN1CCc2sccc2C1	26.6 µM (active)
CSc1ccc2c(c1)N(CCC1CCCCN1C)c1ccccc1S2 (configuration not stated)	9.44 µM (active) and 19.3 µM (active)
CCN=C1C=CC(=C(c2ccc(N(CC)CC)cc2)c2ccc(N(CC)CC)cc2)c2ccccc21	0.0192 µM (active)

Assay: qHTS assay to identify small molecule antagonists of the androgen receptor (AR) signaling pathway - cell viability counter screen (AID 743033; note: nearly all actives have a fitted effect of over 45% in size; for activity change, negative = cytotoxicity: % is set by controls: 0 for no effect and ±100 for the full control effect)
Conditions: AR-bla HEK293 viability, CellTiter-Glo luminescence, 16 h; series mostly up to 58.5 µM; activity change, negative = cytotoxicity: at the top concentration

SMILES	Potency	activity change, negative = cytotoxicity
CCCCCCCCCCCCN(CCO)CCO	43.5 µM (active)	–
CCCCNc1c(C(=O)OCC)c(C)nc2c1cnn2CC	–	-17.2% (inactive)
CCCCCCCCCCCCCCCC	–	0.384% (inactive)
S=C(SSSSSSC(=S)N1CCCCC1)N1CCCCC1	0.68 µM (active)	–
COc1cccc(CCc2ccccc2OCC(CN(C)C)OC(=O)CCC(=O)O)c1 (configuration not stated)	–	-20.3% (inactive)
Cc1cc2c(C(C)C)c(O)c(O)c(C=O)c2c(O)c1-c1c(C)cc2c(C(C)C)c(O)c(O)c(C=O)c2c1O	21.3 µM (active)	–
ClC/C=C\CCl	–	-21.9% [at 78.9 µM] (inactive)
O=S(=O)(O)CCCN1CCOCC1	–	-0.111% (inactive)
CC(=O)Nc1ccc(O)cc1	inactive	–
CO[C@H]1C=CO[C@@]2(C)Oc3c(C)c(O)c4c(O)c(cc(O)c4c3C2=O)NC(=O)/C(C)=C\C=C/[C@H](C)[C@H](O)[C@@H](C)[C@@H](O)[C@@H](C)[C@H](OC(C)=O)[C@@H]1C	inactive and 49.3 µM (active)	–
CNC(=S)NN	3.89 µM (active)	–
CNC(=O)c1cc(Oc2ccc(NC(=O)Nc3ccc(Cl)c(C(F)(F)F)c3)cc2)ccn1	16.9 µM (active)	–
Cc1cccc(Br)c1	–	6.39% [at 78.9 µM] (inactive)
CC1=C(/C=C/C(C)=C/C=C/C(C)=C/C(=O)Nc2ccc(O)cc2)C(C)(C)CCC1	inactive and 44.8 µM (active)	–
